According to PubChem BioAssay (Tox21):
“And” between values parts separate entries of the source, which are not always exact repeats. Equal values may be shown once. Results filed as inconclusive are left out. A call without a number means that no potency is given here. Some structures have more than one record in an assay (separate samples or runs), and their calls can disagree. The source made the active and inactive calls. Unless noted, the call rests on the fitted dose curve; in most records, active means well fitted curve in the direction sought with a large enough effect in the repeat runs; inconclusive means weak or mixed curves; inactive means no such curve, though single readings can be large; an effect the other way counts as inactive or inconclusive.

Legend:
[1] = target: Acetylcholinesterase (Homo sapiens) (UniProt P22303); experiment: Acetylcholinesterase (AChE) small molecule antagonists: colormetric cell-based qHTS assay (AID 1347395; calls by dose curve; further: nearly all actives have a fitted effect of over 30% in size)
Sequence of Acetylcholinesterase (Homo sapiens) (P22303 whole entry, looked up): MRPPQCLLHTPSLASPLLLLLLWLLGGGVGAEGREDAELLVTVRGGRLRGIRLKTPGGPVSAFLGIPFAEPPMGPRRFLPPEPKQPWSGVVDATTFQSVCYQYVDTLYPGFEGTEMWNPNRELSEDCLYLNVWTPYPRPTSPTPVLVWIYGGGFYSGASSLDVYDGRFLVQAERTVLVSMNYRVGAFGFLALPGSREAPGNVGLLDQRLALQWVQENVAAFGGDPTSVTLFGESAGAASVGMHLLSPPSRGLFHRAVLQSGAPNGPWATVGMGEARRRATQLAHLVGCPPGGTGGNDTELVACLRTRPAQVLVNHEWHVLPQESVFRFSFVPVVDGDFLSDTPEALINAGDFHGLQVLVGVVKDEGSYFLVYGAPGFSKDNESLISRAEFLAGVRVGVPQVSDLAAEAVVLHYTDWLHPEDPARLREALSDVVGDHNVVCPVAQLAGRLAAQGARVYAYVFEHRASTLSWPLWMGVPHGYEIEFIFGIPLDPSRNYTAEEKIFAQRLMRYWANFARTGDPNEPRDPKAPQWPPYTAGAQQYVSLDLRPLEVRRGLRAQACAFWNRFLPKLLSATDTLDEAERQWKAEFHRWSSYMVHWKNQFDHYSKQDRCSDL
How it was run: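 Cells (SH-SY5Y, 2,000 per well) are seeded and left overnight at 37 C. Compound is added for 30 min, then DTNB and acetylthiocholine for a further 90 min at 37 C before absorbance-based thiocholine detection.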

[2] = target: Acetylcholinesterase (Homo sapiens) (UniProt P22303); experiment: Acetylcholinesterase (AChE) small molecule antagonists: enzyme-based qHTS assay (AID 1347397; calls by dose curve; further: nearly all actives have a fitted effect of over 55% in size); details: Potency: AChE enzyme activity inhibition
How it was run: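 Recombinant human AChE, dispensed at 50 mU/mL, was preincubated with Tox21 10K compounds or DMSO vehicle for 30 min at room temperature. DTNB plus acetylthiocholine was then added, and thiocholine was measured colorimetrically after a further 10 min.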

[3] = target: Acetylcholinesterase (Homo sapiens) (UniProt P22303); experiment: Acetylcholinesterase (AChE) small molecule antagonists: fluorescence cell-based qHTS assay (AID 1347398; calls by dose curve; further: nearly all actives have a fitted effect of over 50% in size); details: Potency: AChE activity
How it was run: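 Human SH-SY5Y cells were plated overnight at 37 C, exposed to compound for 30 min at 37 C, 5% CO2, then given acetylthiocholine plus Thiolite Green for 40 min at room temperature; thiocholine fluorescence (Ex/Em 490/520 nm) reports endogenous AChE activity.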

[4] = target: Acetylcholinesterase (Homo sapiens) (UniProt P22303); experiment: Acetylcholinesterase (AChE) small molecule antagonists: enzyme-based qHTS assay with human liver microsomes (AID 1347399; calls by dose curve; further: nearly all actives have a fitted effect of over 60% in size); details: Potency: qHTS inhibition
How it was run: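 Recombinant human AChE (50 mU/mL in the enzyme mix) and human liver microsomes (0.25 mg/mL final) were preincubated with compound and NADPH (0.25 mg/mL final) for 30 min at 37 C. Acetylthiocholine/DTNB was then added; thiocholine was read colorimetrically after 10 min at room temperature.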

[5] = target: Cytochrome P450 2D6 (Homo sapiens) (UniProt P10635); experiment: Cytochrome P450 Family 2 Subfamily D Member 6 (CYP2D6) small molecule antagonists: luciferase reporter qHTS assay (AID 1671196); further: nearly all actives have a fitted effect of over 50% in size; further: potency means the concentration at half of the fitted maximal effect
Sequence of Cytochrome P450 2D6 (Homo sapiens) (P10635 whole entry, looked up): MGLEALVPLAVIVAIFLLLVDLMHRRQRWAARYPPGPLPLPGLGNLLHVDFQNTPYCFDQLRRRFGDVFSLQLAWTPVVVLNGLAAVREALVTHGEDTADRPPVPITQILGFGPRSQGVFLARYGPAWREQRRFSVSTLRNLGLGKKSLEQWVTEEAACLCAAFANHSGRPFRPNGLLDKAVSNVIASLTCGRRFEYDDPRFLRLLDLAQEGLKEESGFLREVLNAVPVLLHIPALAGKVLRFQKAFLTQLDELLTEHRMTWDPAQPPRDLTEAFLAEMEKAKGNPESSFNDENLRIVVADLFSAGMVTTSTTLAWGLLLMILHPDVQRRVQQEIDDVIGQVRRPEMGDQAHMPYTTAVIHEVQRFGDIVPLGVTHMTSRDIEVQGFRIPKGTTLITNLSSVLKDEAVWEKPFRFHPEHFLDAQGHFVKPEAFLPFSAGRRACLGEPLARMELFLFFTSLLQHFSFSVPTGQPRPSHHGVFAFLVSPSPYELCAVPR
How it was run: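 Luminescence (RLU), read 20 min after detection reagent, indicated CYP2D6 conversion of proluciferin to luciferin during a 1 h NADPH-dependent reaction at room temperature.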

[6] = target: Cytochrome P450 2C19 (Homo sapiens) (UniProt P33261); experiment: Cytochrome P450 Family 2 Subfamily C Member 19 (CYP2C19) small molecule antagonists: luciferase reporter qHTS assay (AID 1671197); further: nearly all actives have a fitted effect of over 65% in size; further: potency means the concentration at half of the fitted maximal effect
Sequence of Cytochrome P450 2C19 (Homo sapiens) (P33261 whole entry, looked up): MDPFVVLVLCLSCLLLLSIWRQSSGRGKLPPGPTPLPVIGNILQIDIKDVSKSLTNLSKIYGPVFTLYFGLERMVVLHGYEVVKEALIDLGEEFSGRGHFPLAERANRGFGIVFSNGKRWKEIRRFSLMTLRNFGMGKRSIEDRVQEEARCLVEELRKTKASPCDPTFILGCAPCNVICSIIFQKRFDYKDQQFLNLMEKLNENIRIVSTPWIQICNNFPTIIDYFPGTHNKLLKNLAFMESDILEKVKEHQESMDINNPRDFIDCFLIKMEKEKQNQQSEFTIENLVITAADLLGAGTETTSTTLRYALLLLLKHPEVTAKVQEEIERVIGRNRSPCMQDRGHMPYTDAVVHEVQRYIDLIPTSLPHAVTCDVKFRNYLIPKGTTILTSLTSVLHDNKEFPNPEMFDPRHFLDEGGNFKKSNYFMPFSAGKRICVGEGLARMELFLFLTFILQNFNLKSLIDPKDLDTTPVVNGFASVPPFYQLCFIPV
How it was run: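 First, compounds are pinned into enzyme-substrate mix and held 10 min at room temperature. Second, NADPH regeneration solution is added and plates incubate 1 h at 37C. Third, detection reagent is added and luminescence read after 20 min.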

[7] = target: Cytochrome P450 1A2 (Homo sapiens) (UniProt P05177); experiment: Cytochrome P450 Family 1 Subfamily A Member 2 (CYP1A2) small molecule antagonists: luciferase reporter qHTS assay (AID 1671199); further: nearly all actives have a fitted effect of over 50% in size; further: potency means the concentration at half of the fitted maximal effect
Sequence of Cytochrome P450 1A2 (Homo sapiens) (P05177 whole entry, looked up): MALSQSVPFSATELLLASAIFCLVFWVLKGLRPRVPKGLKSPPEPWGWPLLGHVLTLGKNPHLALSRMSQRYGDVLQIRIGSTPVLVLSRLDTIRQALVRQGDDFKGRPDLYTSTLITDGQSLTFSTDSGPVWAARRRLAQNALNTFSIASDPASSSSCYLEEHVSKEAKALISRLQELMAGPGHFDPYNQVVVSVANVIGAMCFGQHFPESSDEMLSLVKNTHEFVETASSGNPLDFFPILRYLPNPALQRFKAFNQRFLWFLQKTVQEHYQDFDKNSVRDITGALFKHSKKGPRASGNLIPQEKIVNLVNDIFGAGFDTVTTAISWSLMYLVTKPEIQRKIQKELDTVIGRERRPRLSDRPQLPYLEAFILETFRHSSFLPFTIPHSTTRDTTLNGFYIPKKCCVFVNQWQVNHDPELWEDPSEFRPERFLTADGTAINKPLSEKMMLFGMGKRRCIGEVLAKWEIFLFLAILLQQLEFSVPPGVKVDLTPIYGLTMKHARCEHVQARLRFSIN
How it was run: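 CYP1A2 turnover of a luminogenic substrate was quantified after 1 h with NADPH regeneration at room temperature. Furafylline served as positive control.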

[8] = target: Voltage-gated inwardly rectifying potassium channel KCNH2 (Homo sapiens) (UniProt Q12809); experiment: Human Ether-a-go-go-Related Gene (hERG) channel small molecule antagonists: fluorescence cell-based qHTS assay (AID 1671200);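 further: hERG-expressing U2OS cells given a thallium stimulus after FluxOR II dye loading; series mostly up to about 77 µM; nearly all actives have a fitted effect of over 50% in size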
Sequence of Voltage-gated inwardly rectifying potassium channel KCNH2 (Homo sapiens) (Q12809 whole entry, looked up): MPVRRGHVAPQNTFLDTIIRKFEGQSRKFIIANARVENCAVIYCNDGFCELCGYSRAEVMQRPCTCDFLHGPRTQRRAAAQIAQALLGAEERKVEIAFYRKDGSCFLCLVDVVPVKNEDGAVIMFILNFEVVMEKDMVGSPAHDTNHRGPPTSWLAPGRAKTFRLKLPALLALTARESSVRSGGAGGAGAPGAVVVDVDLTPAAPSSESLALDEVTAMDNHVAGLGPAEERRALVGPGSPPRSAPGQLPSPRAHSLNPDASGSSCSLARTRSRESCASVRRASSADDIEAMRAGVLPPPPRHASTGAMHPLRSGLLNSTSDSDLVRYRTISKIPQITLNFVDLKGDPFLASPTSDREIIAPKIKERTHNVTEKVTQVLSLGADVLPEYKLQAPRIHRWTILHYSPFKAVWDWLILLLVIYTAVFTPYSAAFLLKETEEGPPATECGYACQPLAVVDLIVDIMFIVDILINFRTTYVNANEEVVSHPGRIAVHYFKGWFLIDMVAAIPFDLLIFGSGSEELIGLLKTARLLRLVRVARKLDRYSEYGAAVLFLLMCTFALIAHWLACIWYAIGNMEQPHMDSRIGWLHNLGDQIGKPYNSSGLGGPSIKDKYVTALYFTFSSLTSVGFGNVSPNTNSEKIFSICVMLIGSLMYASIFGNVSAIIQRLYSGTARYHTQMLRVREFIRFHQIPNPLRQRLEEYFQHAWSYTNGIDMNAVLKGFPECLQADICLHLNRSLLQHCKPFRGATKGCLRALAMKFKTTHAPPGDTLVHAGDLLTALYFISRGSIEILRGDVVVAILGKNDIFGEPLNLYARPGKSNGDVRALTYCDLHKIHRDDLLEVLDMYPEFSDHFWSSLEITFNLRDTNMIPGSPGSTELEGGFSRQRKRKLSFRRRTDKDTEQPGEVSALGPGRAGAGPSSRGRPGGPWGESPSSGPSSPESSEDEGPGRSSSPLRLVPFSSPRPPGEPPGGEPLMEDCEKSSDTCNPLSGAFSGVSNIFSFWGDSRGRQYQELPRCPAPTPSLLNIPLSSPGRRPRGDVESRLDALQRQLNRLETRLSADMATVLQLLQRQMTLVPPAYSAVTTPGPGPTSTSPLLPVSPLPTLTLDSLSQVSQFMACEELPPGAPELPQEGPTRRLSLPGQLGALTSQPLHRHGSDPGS
How it was run: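 Fluorescence at 540 nm emission (480 nm excitation) was recorded kinetically for 2 min at 1-second intervals once the thallium-containing stimulus reached cells previously loaded with FluxOR II dye.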

[9] = target: Cytochrome P450 3A4 (Homo sapiens) (UniProt P08684); experiment: Cytochrome P450 Family 3 Subfamily A Member 4 (CYP3A4) small molecule antagonists: luciferase reporter qHTS assay (AID 1671201); further: nearly all actives have a fitted effect of over 50% in size; further: potency means the concentration at half of the fitted maximal effect
Sequence of Cytochrome P450 3A4 (Homo sapiens) (P08684 whole entry, looked up): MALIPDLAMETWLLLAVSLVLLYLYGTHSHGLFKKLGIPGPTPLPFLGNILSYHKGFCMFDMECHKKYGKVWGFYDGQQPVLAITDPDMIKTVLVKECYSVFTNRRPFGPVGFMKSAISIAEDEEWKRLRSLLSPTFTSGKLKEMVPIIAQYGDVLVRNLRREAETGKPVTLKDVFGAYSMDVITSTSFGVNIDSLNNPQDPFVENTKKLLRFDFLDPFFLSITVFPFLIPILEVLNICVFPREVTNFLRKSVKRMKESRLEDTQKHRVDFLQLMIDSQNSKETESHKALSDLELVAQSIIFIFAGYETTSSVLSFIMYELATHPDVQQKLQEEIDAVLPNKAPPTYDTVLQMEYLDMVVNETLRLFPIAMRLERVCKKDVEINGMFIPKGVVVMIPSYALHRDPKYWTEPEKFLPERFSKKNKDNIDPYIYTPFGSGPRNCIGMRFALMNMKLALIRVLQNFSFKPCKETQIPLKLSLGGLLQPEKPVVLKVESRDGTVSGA
How it was run: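 qHTS, 1536-well. CYP3A4 + proluciferin substrate, cpd 10 min RT → NADPH regen 1 h RT → detection reagent 20 min → luminescence (RLU). Ketoconazole positive control.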

[10] = target: Cytochrome P450 2C9 (Homo sapiens) (UniProt P11712); experiment: Cytochrome P450 Family 2 Subfamily C Member 9 (CYP2C9) small molecule antagonists: luciferase reporter qHTS assay (AID 1671198); further: nearly all actives have a fitted effect of over 50% in size; further: potency means the concentration at half of the fitted maximal effect
Sequence of Cytochrome P450 2C9 (Homo sapiens) (P11712 whole entry, looked up): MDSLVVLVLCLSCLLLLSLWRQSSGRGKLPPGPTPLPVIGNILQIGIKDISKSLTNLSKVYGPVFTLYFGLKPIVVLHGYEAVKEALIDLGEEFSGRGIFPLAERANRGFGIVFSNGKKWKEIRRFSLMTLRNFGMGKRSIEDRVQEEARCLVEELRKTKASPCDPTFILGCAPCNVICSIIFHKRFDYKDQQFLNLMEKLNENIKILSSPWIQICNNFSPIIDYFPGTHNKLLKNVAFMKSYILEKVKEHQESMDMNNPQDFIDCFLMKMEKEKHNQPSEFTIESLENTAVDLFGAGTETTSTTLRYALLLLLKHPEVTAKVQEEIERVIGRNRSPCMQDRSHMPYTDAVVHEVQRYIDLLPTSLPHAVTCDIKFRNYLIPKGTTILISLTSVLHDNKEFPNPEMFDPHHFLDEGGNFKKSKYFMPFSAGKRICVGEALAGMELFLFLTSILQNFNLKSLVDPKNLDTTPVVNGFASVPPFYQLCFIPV
How it was run: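 CYP2C9 activity was measured with a P450-Glo proluciferin substrate. Enzyme–substrate mix was held with compound for 10 min at room temperature, then NADPH regeneration solution was added for 1 h at 37C. Luciferin product was read as luminescence.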

Structure (SMILES) | Potency [1] | Potency [2] | Potency [3] | Potency [4] | Potency [5] | Potency [6] | Potency [7] | Potency [8] | Potency [9] | Potency [10]
CC(C)=CCOc1c2occc2cc2ccc(=O)oc12 | inactive | inactive | inactive | inactive | 4.9 µM (active) | 4.36 µM (active) | 0.229 µM (active) | – | – | –
CC(C)O.CC(C)O.OCCN(CCO)CCO.OCCN(CCO)CCO.[Ti] | inactive | inactive | inactive | inactive | inactive | inactive | inactive | inactive | inactive | –
O=C(CBr)c1ccccc1 | inactive | inactive | inactive | inactive | 2.53 µM (active) | 56.7 µM (active) | 63.7 µM (active) | inactive | inactive | –
C=CCC1([C@H](C)CCC)C(=O)NC(=O)NC1=O | inactive | inactive | inactive | inactive | inactive | inactive | inactive | inactive | 31.4 µM (active) | –
Brc1ccc(Oc2ccccc2)cc1 | inactive | inactive | inactive | inactive | inactive | 81.7 µM (active) and 31.7 µM (active) | 25.2 µM (active) | inactive | inactive | –
COP(=S)(OC)Oc1ccc([N+](=O)[O-])cc1Cl | inactive | inactive | inactive | inactive | inactive | 39.9 µM (active) | 22.4 µM (active) | inactive | 6.33 µM (active) | –
Sc1ccccc1Cl | inactive | inactive | inactive | inactive | inactive | inactive | inactive | inactive | inactive | –
CC(O)(CS(=O)(=O)c1ccc(F)cc1)C(=O)Nc1ccc(C#N)c(C(F)(F)F)c1 (stereo not drawn) | inactive | inactive | inactive | inactive | inactive | 3.69 µM (active) | inactive | inactive | – | –
CC(c1ccc(O)cc1)(c1ccc(O)cc1)c1ccc(O)cc1 | inactive | inactive | inactive | inactive | 71 µM (active) | 28.3 µM (active) | inactive | – | – | –
CCCCN=C=O | inactive | inactive | inactive | inactive | inactive | 35.2 µM (active) | – | inactive | inactive | inactive
CCCCOC(=O)c1ccccc1C(=O)OCc1ccccc1 | inactive | inactive | inactive | inactive | inactive and 71 µM (active) | 1.78 µM (active) and 1.12 µM (active) | 15.9 µM (active) and 12.7 µM (active) | – | inactive | –
O=[Se]=O | inactive | inactive | inactive | inactive | inactive | – | inactive | inactive | – | –
NS(=O)(=O)C(F)(F)C(F)(F)C(F)(F)C(F)(F)C(F)(F)C(F)(F)C(F)(F)C(F)(F)F | inactive | inactive | inactive | inactive | inactive | – | inactive | inactive | inactive | 0.633 µM (active)
CC(C)(Cl)[N+](=O)[O-] | inactive | inactive | inactive | inactive | inactive | 89.8 µM (active) | – | inactive | inactive | –
CC1C(=O)C[C@]2(C(C)C)C[C@H]12 (stereo partly drawn) | inactive | inactive | inactive | inactive | 34.5 µM (active) | 34.5 µM (active) | – | inactive | inactive | –
ClP(Cl)(Cl)(Cl)Cl | inactive | inactive | inactive | inactive | inactive | – | inactive | – | – | inactive
C=CC(=O)NCNC(=O)C=C | inactive | inactive | inactive | inactive | 3.56 µM (active) | inactive | 46.5 µM (active) | – | inactive | –
Nc1nc(N)nc(N)n1 | inactive | inactive | inactive | inactive | inactive | – | 31.8 µM (active) | inactive | inactive | inactive
Cc1ccc2ccccc2c1 | inactive | inactive | inactive | inactive | inactive | inactive | – | inactive | – | –
O=C(NC(=O)c1c(F)cccc1F)Nc1cc(Cl)c(Oc2ncc(C(F)(F)F)cc2Cl)c(Cl)c1 | inactive | inactive | inactive | inactive | inactive | – | inactive | – | inactive | –
Clc1cc(C(Cl)(Cl)Cl)cnc1Cl | inactive | inactive | inactive | inactive | inactive | – | 7.96 µM (active) | inactive | 8.94 µM (active) | –
C=CC(=O)OCC(C)O (stereo not drawn) | inactive | inactive | inactive | inactive | inactive | inactive | – | inactive | inactive | –
Brc1ccccc1 | inactive | inactive | inactive | inactive | inactive | – | – | inactive | inactive | inactive
O=C(CBr)OCc1ccccc1 | inactive | inactive | inactive | inactive | inactive | – | inactive | inactive | – | 35.6 µM (active)
O=NN1CCCCCC1 | inactive | inactive | inactive | inactive | inactive | inactive | – | inactive | inactive | –
